# High-throughput results from PubChem.
# Pol kappa inh: qHTS for Inhibitors of Polymerase Kappa; DNA polymerase kappa (Homo sapiens), Q9UBT6; purified Pol kappa, fluorescent DNA synthesis assay, 10 min; Potency, µM (top dose mostly 107 µM), most hits filed as inhibitors; 0.53% of 400,000 active; AID 588579, 2011
#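 Inhibition of 10 nM Pol kappa is measured by a fluorescent read-out at 0 and 10 min following addition of 50 nM substrate (final), with a 15-min room-temperature compound preincubation.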
# Pol iota inh: qHTS for Inhibitors of Polymerase Iota; Pol iota fluorescent replication assay, 10 min; Potency, µM (series often up to 115 µM), hits mostly inhibitors; 1% of 390,000 active; AID 588590, 2011
# Target sequence (Q9UNA4 whole entry, looked up): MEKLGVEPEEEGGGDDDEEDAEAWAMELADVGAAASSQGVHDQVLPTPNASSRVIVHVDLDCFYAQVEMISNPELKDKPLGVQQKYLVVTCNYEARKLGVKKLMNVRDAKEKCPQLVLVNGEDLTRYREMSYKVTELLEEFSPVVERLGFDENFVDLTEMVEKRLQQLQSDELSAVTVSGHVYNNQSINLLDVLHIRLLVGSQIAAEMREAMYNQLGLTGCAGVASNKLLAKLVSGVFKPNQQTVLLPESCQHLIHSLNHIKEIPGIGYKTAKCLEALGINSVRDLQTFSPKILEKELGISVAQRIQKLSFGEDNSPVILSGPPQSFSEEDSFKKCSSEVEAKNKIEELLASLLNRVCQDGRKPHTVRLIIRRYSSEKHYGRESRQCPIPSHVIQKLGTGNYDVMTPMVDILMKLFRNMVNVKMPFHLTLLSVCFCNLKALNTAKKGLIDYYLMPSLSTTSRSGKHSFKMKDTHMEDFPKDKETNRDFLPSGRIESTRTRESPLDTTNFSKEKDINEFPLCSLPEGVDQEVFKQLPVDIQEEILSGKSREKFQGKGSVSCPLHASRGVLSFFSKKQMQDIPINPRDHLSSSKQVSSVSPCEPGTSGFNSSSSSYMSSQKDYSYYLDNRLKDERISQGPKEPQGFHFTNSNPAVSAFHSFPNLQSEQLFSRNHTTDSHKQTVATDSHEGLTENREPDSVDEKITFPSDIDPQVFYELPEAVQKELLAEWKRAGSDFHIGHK
#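 Fluorescent replication assay read twice, at 0 min and 10 min after adding 50 nM (final) substrate. Enzyme (10 nM) and compounds were first incubated 15 min at room temperature; enzyme-free buffer wells were negative controls.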
# Pol eta inh: qHTS for Inhibitors of Polymerase Eta; DNA polymerase eta (Homo sapiens), Q9Y253; recombinant Pol eta, fluorescent DNA replication assay; Potency, µM (highest dose often 114 µM), hits mostly inhibitors; 1.2% of 390,000 active; AID 588591, 2011
#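 Fluorescent replication assay: 50 nM final substrate added after a 15 min room-temperature compound preincubation with 10 nM enzyme. Signal taken at 0 min and again at 10 min.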
# Pol beta inh: qHTS Assay for Inhibitors of DNA Polymerase Beta | Potency, µM (doses to about 114 µM), actives largely listed as inhibitors | 1.3% of 340,000 active | P06746 | Pol beta primer extension/strand displacement, fluorescence kinetic | AID 485314, 2010
#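 Curves were derived by four-parameter Hill fits of normalized qHTS data. The kinetic fluorescent primer-extension read was taken at 0 and 10 min after 50 nM substrate, following a 15 min room-temperature preincubation of 10 nM enzyme with compounds.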
# WRN inhibitor: qHTS for Inhibitors of WRN Helicase; Potency, µM (titrated, usually from 114 µM), actives largely listed as inhibitors; WRN helicase unwinding, fluorescent forked duplex, kinetic; 0.46% of 360,000 active; further: nearly all actives have a fitted effect of over 55% in size
#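 Enzyme (20 nM final) and test compound sit together 15 min at room temperature before substrate addition. Substrate is a single-forked duplex oligonucleotide (100 nM) labelled with fluorophore and quencher, with 2 mM ATP; helicase unwinding raises red fluorescence, read kinetically.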
# FEN1 inh: qHTS Assay for the Inhibitors of Human Flap endonuclease 1 (FEN1); P39748; Recombinant FEN1 flap cleavage, fluorescence, 15 min; Potency, µM (top dose mostly 114 µM), hits mostly inhibitors; 0.35% of 390,000 active; AID 588795, 2011; further: nearly all actives have a fitted effect of over 65% in size
#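 FEN1 at 10 nM preincubated with compounds 15 min at room temperature, then flap DNA substrate added at 50 nM final. Signal read at 0 and 15 min; concentration-response fitted with four-parameter Hill equation.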
# Numbers stand for hits; . = inactive; ? = inconclusive; / = not tested or not shown; ! = a repeat was not active; [ ] = remark or other dose. A selection: hits, their analogues and other compounds. The true share with any hit is near 2.4%. The call rests on the fitted dose curve; in most records, active means well fitted curve in the direction sought with a large enough effect; inconclusive means small, poorly fitted or top-dose-only effect, or another doubt; inactive means no such curve, though single readings can be large; an effect the other way counts as inactive or inconclusive.
SMILES,Pol kappa inh,Pol iota inh,Pol eta inh,Pol beta inh,WRN inhibitor,FEN1 inh
O=C(Nc1cc[c]([Sb](=[O])([OH])[OH])cc1)c1ccccc1,6.31µM,?,/,/,/,39.8µM
CC1COC2=C1C(=O)C(=O)c1c2ccc2c1CCCC2(C)C (centres undefined),28µM,/,/,/,/,/
CCOC(=O)c1ccc(NC(=O)c2c(O)[nH]c(=O)[nH]c2=O)cc1,.,.,?,20µM,.,.
CN1CCN(c2ccc(S(C)(=O)=O)cc2[N+](=O)[O-])CC1,.,.,.,.,.,.
c1ccc2c(c1)[nH]c1cnccc12,.,.,.,.,.,.
[O]=[Sb]([OH])([OH])[c]1ccccc1,25.1µM,20µM,/,/,/,50.1µM
CC(=O)[C@H]1CC[C@H]2C3CC[C@H]4C[C@](C)(O)CC[C@]4(C)C3CC[C@]12C (some centres undefined),.,/,/,/,/,/
CNC(C)C#Cc1ccc2oc3cc(C)c(C)cc3c(=O)c2c1 (centres undefined),.,8.91µM,.,/,.,.
NCC[C@H](NC(=O)[C@@H](N)CCCN=C(N)N[N+](=O)[O-])C(N)=O,.,/,/,/,/,/
O=[N+]([O-])c1ccc(NCc2ccccc2)c2nonc12,.,31.6µM,.,.,.,.
Cc1oc2ccc(O)c(CN3CCCCCC3)c2c1C(=O)Nc1cccc(Cl)c1C,.,.,?,.,/,.
CCOC(=O)C(SP(=S)(OC)OC)c1ccccc1 (centres undefined),.,/,/,/,/,/
N#Cc1c(/N=C/c2c(O)n(Cc3ccco3)c(=O)[nH]c2=O)sc2c1CCCC2,22µM,10µM,14µM,32µM,56µM,?
CC(=O)Nc1cc(Cl)c(N=Cc2ccc(O)cc2O)cc1Cl,.,?,79.4µM,10µM,.,.
O=C1NC(=O)N(Cc2ccccc2Cl)C(=O)/C1=C/c1cccs1,.,?,?,.,?,?
COC[C@H]1OC(=O)c2coc3c2[C@@]1(C)C1=C(C3=O)C2CCC(=O)[C@@]2(C)C[C@H]1OC(C)=O (some centres undefined),?,.,.,.,/,13.4µM!
O=C(O[C@@H]1Cc2c(O)cc(O)cc2O[C@@H]1c1cc(O)c(O)c(O)c1)c1cc(O)c(O)c(O)c1,/,/,/,0.447µM,/,/
CNCC(N)C(=O)O (centres undefined),.,/,/,/,/,/
COc1ccccc1NC(=O)c1oc2ccccc2c1NC(=O)COc1cccc(C)c1,.,.,.,.,/,.
COc1ccc(-n2ncc(C(=O)N3CCN(c4cc(C)ccc4C)CC3)c2C2CCN(C(=O)OC(C)(C)C)CC2)cc1,.,.,.,.,/,.
c1nc[n]([Sn]([CH]2CCCCC2)([CH]2CCCCC2)[CH]2CCCCC2)n1,.,/,/,/,/,/
O=C1NC(=S)NC(=O)C1=Cc1ccc(OCc2ccccc2)cc1,.,.,.,/,35.5µM,.
CN(C)c1ccc(/C=C2/C(=O)NC(=O)N(CCc3ccc(F)cc3)C2=O)cc1,.,.,.,.,.,.
CCC(C)/C=C(C)/C=C/C1=CC2=C(Cl)C(=O)C(C)(OC(C)=O)C(=O)C2=CO1 (centres undefined),.,?,.,.,.,.
COC(=O)/C(C)=C\CC12OC(C)(C)C3CC(C=C4C(=O)c5c(OC)c6c(c(CC=C(C)C)c5OC431)OC(C)(CCC=C(C)C)C=C6)C2=O (centres undefined),.,/,/,/,/,/
SMILES,Pol kappa inh,Pol iota inh,Pol eta inh,Pol beta inh,WRN inhibitor,FEN1 inh
N#CC1=C(N)Oc2n[nH]c(-c3cccs3)c2C1c1ccco1 (centres undefined),.,12.6µM,?,.,.,.
Oc1cc(O)c2c(c1)OC(c1cc(O)c(O)c(O)c1)C(O)C2 (centres undefined),3.98µM,/,/,/,/,/
CCN(CC)C(=O)N[C@H]1C=C2c3cccc4[nH]cc(c34)C[C@@H]2N(C)C1,.[12 µM],/,/,/,/,/
CC(=O)Oc1c2c(c(CC=C(C)C)c3c1C(=O)C1=CC4CC5C(C)(C)OC(C/C=C(\C)C(=O)O)(C4=O)[C@]15O3)OC(C)(CCC=C(C)C)C=C2 (some centres undefined),25.1µM,/,/,/,/,/
CCn1cc2nc(SCc3cccc(C(F)(F)F)c3)n(Cc3ccc(OC)cc3)c(=O)c2n1,.,.,.,.,/,?
CCN(CC)c1ccc(N=Cc2c(O)n(Cc3ccco3)c(=O)[nH]c2=O)cc1,.,.,.,.,.,.
Cn1c(=O)oc2cc(S(=O)(=O)Nc3cccc([N+](=O)[O-])c3)ccc21,.,.,.,.,.,.
O=C(C1CCCN(Cc2ccc(Cl)cc2)C1)N1CCCCC1 (centres undefined),.,.,.,.,.,.
COc1ccc(OC)c(N2C(=O)/C(=C/c3ccco3)C(=O)NC2=S)c1,3.55µM,?,0.708µM,?,3.16µM,8.91µM
C[C@H]1COC2=C1C(=O)C(=O)c1c2ccc2c1CCCC2(C)C,?,22µM,35µM,22µM,?,?
O=C1NC(=O)C(=Cc2ccc(OCCOc3ccc([N+](=O)[O-])cc3)cc2)C(=O)N1,.,?,79.4µM,?,.[11.6 µM],?
COC1(C)CC(c2ccccc2)c2c(c3ccccc3oc2=O)O1 (centres undefined),.,/,/,/,/,/
CCN1C(=O)C(=Cc2cc(C)n(C3CC3)c2C)C(=O)N(CC)C1=S,.,.,.,.,.,.
C=CCN1C[C@H](C)N([C@H](c2ccc(C(=O)N(CC)CC)cc2)c2cccc(O)c2)C[C@H]1C,.[19.4 µM],/,/,/,/,/
CC(C)=CCCC1(C)C=Cc2c(O)c3c(c(CC=C(C)C)c2O1)OC12C(CC4CC1C(C)(C)OC2(C/C=C(/C)C(=O)O)C4O)C3=O (centres undefined),.,/,/,/,/,/
O=[N+]([O-])c1ccc(N(CCO)CCO)c2c1no[n+]2[O-],/,/,28.2µM,/,.[11.6 µM],/
Cc1c(O)c(O)cc2c1CC=C1[C@]3(C)CC[C@]4(C)CC[C@@](C)(C(=O)O)CC4[C@]3(C)CC[C@]12C (some centres undefined),.,/,/,/,/,/
COC1C(OC(=O)c2ccc(C)[nH]2)C(O)C(Oc2ccc3c(O)c(NC(=O)c4ccc(O)c(CC=C(C)C)c4)c(=O)oc3c2Cl)OC1(C)C (centres undefined),.,.,?,44.7µM,.,.
CC(C)(C)OC(=O)N1CC[C@H]1COc1cnc[c]([Sn]([CH3])([CH3])[CH3])c1,.[12 µM],/,/,/,/,/
O=C(N/N=C/C1C(=O)NC(=S)N(c2ccccc2)C1=O)c1cc(Br)c(O)c(Br)c1 (centres undefined),?,?,?,?,79.4µM,.
O=C1NC(=S)SC1=Cc1ccc(N(CCCl)CCCl)cc1,?,15.8µM,79.4µM,/,.,?
